In all, about 69,000 compounds went through this assay and about 8,600 (12%) showed an effect of 50% or more. The entries come from a sample that favours strong results as a whole.

The assay concerns Plasmodium berghei. The experiment in a line: Screen against P. berghei liver stage (PbLuc), transformed with Luciferase, at 10uM. Format: functional, HepG2. Particulars: tested at 10 uM.
As to `Cc1cc(SC(C)(C)C)ccc1NC(=O)CNC(N)=O`, the INHIBITION is recorded as 22.2%.
For the compound `Nc1nnc(CCCn2nnc(-c3ccccc3F)n2)s1`, the INHIBITION is on record as 44.7%.
As for `Cc1ccnc(C2CN(c3ccnc(C)n3)C2)n1`, the INHIBITION is 28.6%.
On to `COC(=O)c1ccc(OCCn2cnc(C#N)n2)cc1`, for which the INHIBITION is on record as 7.18%.
In the case of `Cc1ccc(C(=O)NCC2(O)CCOCC2)cc1F`, the INHIBITION is 48.4%.
Under `c1ccc(CN2CCN(Cc3cscn3)CC2)cc1` stands 19.4%; under `Cc1ccc(C(CNCC2CC2)N2CCOCC2)s1` (stereo not drawn), -23.2%; under `Cn1nc(COCC2CC2)c2c1CN(CC1CC1)CC2`, 21.6%.
For the compound `CCN(C)c1ncnc2c1CCN(C(=O)c1cnccn1)CC2`, the INHIBITION is on record as -66%.
Under `O=C1CCCN1CCCN1CCCCC1Cn1cncn1` (stereo not drawn) stands 50.4%; under `O=C(Cn1nnc(-c2ccc(F)cc2)n1)N1CCOCC(O)C1` (stereo not drawn), 38.6%; under `CC(NCc1cc(O)c2cccc(F)c2n1)c1ccc(S(C)(=O)=O)cc1` (stereo not drawn), 15.1%.
As to `CO[C@@H]1CC[C@@H](NS(=O)(=O)c2cn(C)nc2C)[C@H]1O`, the INHIBITION is 33.8%.
On to `c1cc(-c2nnc(C3CCCN(CC4CCCCC4)C3)o2)ccn1` (stereo not drawn), for which the INHIBITION was determined as 38.8%.
In the case of `Cn1cccc1CN(C(=O)CC(CC(=O)O)c1cccs1)C1CC1` (stereo not drawn), the INHIBITION came out at -42.1%.
With `CN(CC(=O)N(C)C1CCCCC1)Cc1nc2ccccc2c(=O)[nH]1` the figure was 44.7%.
In the case of `Cc1csc2c(N3CCC(NCCCc4ccncc4)CC3)ncnc12`, the INHIBITION turned out to be 43.5%.
`CC(C)c1nnc(CN2CCN(C(C)c3nc(C4CC4)no3)CC2)o1` (stereo not drawn): the INHIBITION is 33.3%.
Consider `Cc1nc(C)c(C(=O)NCCNC(=O)Cc2ccc(F)cc2)s1`, for which the INHIBITION was -29.9%.
With `O=C(c1cncnc1)N1C[C@@H]2CC[C@H](Oc3cccc(F)c3)[C@@H]2C1`, the INHIBITION is 5.11%.
Consider `CC(C)S(=O)(=O)CCN1CCc2c(ncn2C2CC2)C1`, for which the INHIBITION is reported as 67.1%.
For the compound `CCOCc1nnc(NCc2cccnc2)o1`, the INHIBITION is -0.897%.
Under `Cc1cc(C(=O)N2CCCCC2c2nc3cc(F)ccc3[nH]2)nn1C` (stereo not drawn) stands 10.7%; under `CN(C)C(=O)COc1ccccc1CN1CCCC2(C1)CN(C)C(=O)O2` (stereo not drawn), 57.5%.
With `COc1ncccc1C(=O)N1CC[C@H]2C[C@H](c3ccncn3)O[C@@H]2C1`, the INHIBITION is on record as 52%.
On to `Cc1ccc(CN2CCc3c(nnn3C)C2COCc2ccccc2)s1` (stereo not drawn), for which the INHIBITION was 59.3%.
In the case of `Cc1c(C(=O)N2CCC(C(=O)c3nc4ccccc4s3)CC2)cnn1C`, the INHIBITION is on record as 11.025%.
`O=C([C@H]1CCCO1)N1CCCC2(COCCN(c3ccccc3)C2)C1` (stereo partly drawn): the INHIBITION turned out to be 66.3%.
For `CC(=O)N1CCN(C(=O)CN2CCCC2Cn2nc(C)cc2C)CC1` (stereo not drawn), the INHIBITION is listed as -14.6%.
Under `COCC1CC2(CCN(Cc3ccncc3)CC2)CN1C(C)C` (stereo not drawn) stands 12.6%.
With `CN(Cc1cscn1)C1CCCN(c2cccnn2)C1` (stereo not drawn), the INHIBITION is listed as 15.5%.
For `CC(C)C1CN(C(=O)c2ccn(C)c(=O)c2)c2ccccc2N1` (stereo not drawn), the INHIBITION is -36.7%.
For the compound `CC(C)n1cc(CN2CCCN(C(=O)C3CCOC3)CC2)cn1` (stereo not drawn), the INHIBITION is listed as -29.1%.
As to `CCOC(=O)[C@H]1CNC[C@@H]1C(F)(F)F`, the INHIBITION came out at 35.6%.
As for `CC[C@@H]1N(Cc2ccc(OC)cc2)CCC[C@]12CCC(=O)N2CCOC`, the INHIBITION was determined as -5.31%.
With `Cc1cc(CN2CC[C@H]3OCC[C@@]3(C(=O)NCc3ccco3)C2)no1`, the INHIBITION is -0.813%.
Under `Cc1cc(C(=O)N2CCC(O)(Cn3ccc4ccncc43)CC2)on1` stands 12.8%.
Regarding `CCOc1ncccc1NC(=O)NCC(O)c1ccc(OC)cc1` (stereo not drawn), the INHIBITION was determined as 44.1%.
In the case of `Cc1nn(C)cc1Cn1c(=O)cnc2ccccc21`, the INHIBITION is 43.4%.
With `Cc1nc(C)n(CC2CN(CCOc3ccc(C#N)cc3)CCO2)n1` (stereo not drawn) the figure was 42%; with `COc1ccc2c(c1)C1(CCN(Cc3nccs3)CC1)N(C)CC2`, 51.3%; with `COCCN(Cc1ccco1)Cc1nc(-c2ccccc2)no1`, -10.1%.
As to `CCc1oc2ccc(NS(=O)(=O)CC)cc2c1C(=O)OC`, the INHIBITION came to 1.41%.
For `Cc1cc(C(=O)N2CCCCC2c2nc(C)cs2)[nH]n1` (stereo not drawn), the INHIBITION is 35.7%.
Under `Cn1c(CN2CCOCC2)cc(=O)c(O)c1CN1CCOCC1` stands 5.58%; under `CCSCc1ccc(C(=O)N2CCCN(CC)CC2)cc1`, 47%; under `CC(C)n1ccc(C(=O)N2CCCC(n3cncn3)C2)n1` (stereo not drawn), 31.9%.
With `Cc1cnc(N2CCC[C@@H]3CN(CC(=O)N(C)C)C[C@@H]32)nc1` the figure was 52.3%; with `CN1CCN(CC2CC2)C(=O)c2cnc(N3CCOCC3)nc21`, 26.3%; with `Cc1ccc(CN2CCc3onc(C(=O)Nc4cccnc4)c3C2)o1`, -12.2%.
With `CNc1ncc(CN(C)c2nccc(CCC(F)(F)F)n2)cn1`, the INHIBITION came to 43.1%.
Take `Cc1cc(C(F)(F)F)nc(CCNC(C)Cn2cncn2)n1` (stereo not drawn): the INHIBITION is 8.86%.
Under `CCc1nc(NS(=O)(=O)c2ccc(C)cc2Cl)no1` stands 4.74%; under `Nc1nc2c(c(NCC(c3cccnc3)N3CCOCC3)n1)CCCC2` (stereo not drawn), -21.3%; under `O=C(CN1CCS(=O)(=O)CC1)NC1CCOc2ccccc21` (stereo not drawn), -22.4%.
With `O=C(NCCCN1CCOCC1)c1ccn(-c2ccc3ccccn23)n1` the figure was 39.8%.
Under `COc1cc(Oc2cnc3ccccc3n2)ccc1CN1CCCC1` stands 84.9%; under `Cc1ccc(-c2nc(CN3CCN(S(=O)(=O)N(C)C)CC3)cs2)o1`, 52.1%; under `CCOc1ccccc1C(CC(=O)Nc1ccccn1)NC(C)=O` (stereo not drawn), -10.45%.
As to `COc1ccncc1NCc1cscn1`, the INHIBITION is 21.6%.
Under `Cc1cc(C(=O)NCC(C)C)nn1C` stands 37.9%; under `O=C1COC2(COCCN(Cc3ccsc3)C2)CN1c1ccc(F)cc1` (stereo not drawn), 13.1%; under `NC(=O)COc1cccc(C(=O)N2CCCC(n3cccn3)C2)c1` (stereo not drawn), 20.1%.
On to `CC(C)CC(=O)N1CCN(Cc2cc(-c3ccncc3)nn2C)CC1`, for which the INHIBITION is listed as -23.8%.
With `Cn1ncc2c(N3CCC3)nc(-c3ccncc3)nc21` the figure was -3.83%.
In the case of `Cc1cc(F)ccc1N1CCCC(NC2CCOCC2)C1=O` (stereo not drawn), the INHIBITION is on record as 21.3%.
`CN1CCO[C@@H]2CN(C(=O)Cc3cccs3)CC[C@@H]2C1`: the INHIBITION was determined as 26.7%.
With `CC(Cc1cn(CCc2nc(N)cc(O)n2)nn1)c1ccccc1` (stereo not drawn) the figure was 24.9%.
With `COc1ccc(-c2ccnc(C3CCNCC3)c2)cc1` the figure was 29.2%; with `CCc1ccc(C2COCCN2C(=O)Nc2ccc(C(N)=O)c(Cl)c2)o1` (stereo not drawn), 78.3%.
Under `CCC(O)CN(c1ccccc1)S(=O)(=O)c1cnc(C)s1` (stereo not drawn) stands 37.8%; under `CC(C)CN1CC[C@@H]2[C@@H]1CCN2C(=O)N(C)C`, 3.88%.
For `CCCc1cc(=O)[nH]c(-c2cccc(CN3CCCCCC3)c2)n1`, the INHIBITION was 43.9%.
With `CCOc1ccnc(N2CCN(C(=O)c3ccc(C#N)cc3)CC2)n1` the figure was 36.1%; with `c1ccc(-c2noc(CN3CCc4cncnc4C3)n2)nc1`, 72.9%; with `CCOc1cccc(CNC(=O)c2cnn(CC)c2C(F)(F)F)c1`, -15.3%.
With `CCc1ccccc1OCCN(C)C(=O)CCN1CCCCO1` the figure was 69.3%.
With `CCCc1cc(C(=O)N2C[C@H]3CCC[C@@]3(CO)C2)[nH]n1` the figure was 21.9%.
As to `CC(=O)Nc1ccc(CCC2(NC(=O)C3CCCO3)CCCCC2)cn1` (stereo not drawn), the INHIBITION is on record as -1.16%.
Under `COCC(=O)N1CCc2ccc(=O)n(Cc3csc(C)n3)c2CC1` stands 2.41%; under `Cc1cc(C)c2nc(C)cc(C(=O)N3CC(O)CO3)c2c1` (stereo not drawn), 22.6%; under `CCC1CN(C(=O)c2csc3nc(-c4ccc(Cl)cc4)cn23)CCN1` (stereo not drawn), 56.1%.
For the compound `CCO[C@H]1CN(C)C[C@@H]1NC(=O)c1cc(C)nc2c(C)c(C)ccc12`, the INHIBITION is 35%.
Under `COc1ncccc1C(=O)NCCn1cnc(C)cc1=O` stands -70.7%; under `Cc1cc(CN2CCN(C(c3ccccc3)c3ccccc3)CC2)no1`, 85.4%; under `O=C1COC2(CCN(c3ncccn3)CC2)CN1c1ccsc1`, 26.5%.
`Cc1nccn1-c1ccc(C(C)NCc2cc[nH]n2)cc1` (stereo not drawn): the INHIBITION was determined as 50.8%.
Turning to `CCc1ccc(C2CC(=O)Nc3c2c(=O)n(C)c2ncnn32)cc1` (stereo not drawn), the INHIBITION stood at 0.207%.
For `Nc1cc(CCC2CN(Cc3ccc4c(c3)OCCO4)CCO2)ccn1` (stereo not drawn), the INHIBITION is 69.3%.
As to `O=C(c1ccc(Cn2cc(Br)cn2)cc1)N1CCCC1`, the INHIBITION turned out to be 53.5%.
Under `Fc1cccnc1OC[C@@]12CCO[C@@H]1CCN(CC1CCOCC1)C2` stands -17.7%; under `Cc1cccc(COC[C@@H]2CC[C@H]3[C@H](CCN3C(=O)CC3CC3)O2)n1`, 24.1%; under `Cc1cn2c(n1)CCC(NC(=O)c1[nH]ncc1Br)C2` (stereo not drawn), 40%.
Turning to `CNc1ncc(CN(C)C(=O)[C@@]23CNC[C@@H]2CN(C(=O)C2CC2)C3)cn1`, the INHIBITION was determined as -149%.
For the compound `CCS(=O)(=O)N1CCc2c(COCCN(C)C)cncc2C1`, the INHIBITION amounted to 24%.
Take `COCCCNc1c(-c2ccc(C)cc2)c(=O)c1=O`: the INHIBITION was 35.1%.
Consider `CC(C)(O)CCc1cccc(C(=O)NCc2nccs2)c1`, for which the INHIBITION is 56.3%.
Regarding `CCC1=N[C@@]2(CC[C@@H]3CN(CC4CC4)C[C@@H]32)C(=O)N1CC`, the INHIBITION is listed as 7.31%.

Source of the values: ChEMBL document CHEMBL4513216, “Probing the Open Global Health Chemical Diversity Library for Multistage-Active Starting Points for Next-Generation Antimalarials” (ACS Infect Dis, 2020).
